Assay outcomes as filed in PubChem BioAssay.
Peg3 prom inh: Peg3 promoter activity inhibition. HeLa PEG-Prom luciferase reporter, luminescence, overnight. inhibition, % at 20 µM. 1.7% of 360,000 active;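 active means inhibition of at least 50% at 20 µM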
EBV LMP1 NFkB: inhibitors of Epstein-Barr LMP1-induced NF-kappaB reporter. LMP1-induced NF-kappaB luciferase reporter cells, luminescence. inhibition, % at 12.5 µM. 0.69% of 350,000 active; in the data active means inhibition above about 41%;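 further: 0% = neutral control wells and 100% = reference inhibitor control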
KKLEB cytotox: counter-screen for CF NF-kB inhibitors: cytotoxicity; activity change (cytotoxicity), % at 5 µM; AID 602141; KKLEB CF airway cells viability, ATPlite luminescence, overnight; stronger effect = lower value; cells stimulated with P. aeruginosa culture filtrate; 0.36% of 360,000 active;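 active means corrected activity change at or below -50% at 5 µM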
MITF TRPM1 inh: inhibitors of MITF-driven TRPM1 promoter in melanoma cells. SK-MEL-5 TRPM1 promoter luciferase, 24 h. inhibition, % at 12.5 µM. 0.83% of 330,000 active;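 active means mean inhibition across replicates of 60% or more, whatever share of single replicates reaches that level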
Shn3 inh set2: inhibitors of Schnurri-3 3'UTR reporter in osteoblasts; 0.52% of 360,000 active; AID 588674; inhibition, % at 12.5 µM; Clone20 osteoblast Shn3 3'UTR firefly luciferase, 24 h;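 active means mean inhibition of at least 75% with every replicate also reaching 75%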;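 further: 0% = median of neutral control wells and 100% = pilot-screen positive control compound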
CF NFkB inh: inhibitors of cystic fibrosis induced NF-kB; inhibition, % at 5 µM; KKLEB NF-kB-GFP reporter, PAF-induced, GFP fluorescence overnight; AID 588850; 0.86% of 360,000 active;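 active means at least 50% inhibition at 5 µM, scaled per plate between neutral and stimulator controls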;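 further: PAF is a Pseudomonas aeruginosa culture filtrate used as stimulus; plate controls were PAF-stimulated DMSO wells for no effect and unstimulated DMSO wells for full effect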
* hit, by the source's call; nt = no result given. In the library only some 2.9% were active in any assay of this set; here they are far more common.

SMILES	Peg3 prom inh	EBV LMP1 NFkB	KKLEB cytotox	MITF TRPM1 inh	Shn3 inh set2	CF NFkB inh
COC(=O)c1c(NC(=O)CCl)sc(C(=O)N2CCOCC2)c1C	37	-10	-40	25	-23	50*
Cc1c(Cl)cccc1N=C1NC(=O)CS1	12	-9	-10	nt	18	-18
COc1ccc2cc(C3=CC(=O)CC(C)(C)C3=O)ccc2c1	-411	-29	2	nt	-110	9
COc1cc(CN2C[C@@H](CO)O[C@@H](n3cnc4c(NCCCO)ncnc43)C2)cc(OC)c1OC	-10	nt	10	nt	8	-6
CNC(=O)C1CCC(=O)N1Cc1c[nH]c2ccccc12 (stereo not drawn)	-6	nt	8	nt	9	-18
COc1ccc(-c2nn(-c3ccccc3)cc2/C=C/C(=O)OCC(=O)Nc2ccccc2C#N)cc1	48	-23	-70*	41	51	67*
CCCNC(=O)c1c(O)c2c([nH]c1=O)CCCC2	-187	-4	6	-44	-60	-2
COc1cccc(C(=O)N2CCN(c3nc4cc(C)cc(C)c4cc3C#N)CC2)c1	16	57*	-3	nt	3	-16
COc1ccc2ccccc2c1/C=N/NC(=O)c1cccc(Br)c1	-13	6	1	5	-3	7
Cc1ccc(-c2nc3ccccc3[nH]2)cc1NC(=O)c1ccc2c(c1)OCO2	-7	2	14	-30	-3	-4
CC(=O)OC[C@@H]1CN(Cc2ccccc2)C[C@H](n2cnc3c(N4CCOCC4)ncnc32)O1	0	nt	14	nt	0	-24
O=C(O)c1ccccc1C(=O)Nc1cccc([N+](=O)[O-])c1	-12	-2	0	-11	-6	0
C[n+]1c2n(c3ccccc31)N=C(c1cc(C(C)(C)C)c(O)c(C(C)(C)C)c1)CS2	86*	45*	-26	0	90*	36
O=C1OCCC1=CN1CCCCC1	2	-16	22	nt	60	-34
CN1CCCC(CC2c3ccccc3Sc3ccccc32)C1 (stereo not drawn)	60*	-7	26	-8	0	28
CN(C)C1=NC[C@H](Cc2ccccc2)N1CCCC1CCCC1	-1	4	-13	-26	86*	3
O=C(/C=C/c1ccc(O)c(O)c1)OCCc1ccccc1	-238	-22	3	-71	95*	20
Cc1ccccc1Nc1cc2ccccc2c(=O)[nH]1	-16	6	-7	69*	16	26
O=S(=O)(/N=S1\CC=CCN1S(=O)(=O)c1ccccc1)c1ccccc1 (stereo not drawn)	0	-4	-12	-7	94*	4
O=C(c1ccc(S(=O)(=O)N2CCCCC2)cc1)N1CCN(CCN2C(=O)c3cccc4cccc(c34)C2=O)CC1	68*	18	-10	52	39	-27
CCN(CC)CCNc1ccc(CO)c2oc3cc(Cl)ccc3c(=O)c12	101*	-9	-14	nt	19	-109
N=c1n(CCO)c2ccccc2n1Cc1ccccc1Cl	13	4	-12	7	2	7
CC1(C)CC(C(CCN(Cc2ccccc2)C(=O)c2ccco2)c2ccc(F)cc2)CCO1 (stereo not drawn)	51*	4	-9	-6	9	16
CC(=O)C(C(C)=O)c1c(Cl)c(O)c(O)c2c(C(=O)c3ccccc3)coc12	35	8	-26	38	89*	34
Cc1ccc(S(=O)(=O)N2CCCCC2)cc1NS(=O)(=O)c1ccccc1F	0	7	5	6	95*	10
SMILES	Peg3 prom inh	EBV LMP1 NFkB	KKLEB cytotox	MITF TRPM1 inh	Shn3 inh set2	CF NFkB inh
COc1ccc(CN(C)C(=O)/C=C/[C@H]2O[C@@H](n3cc(C)c(=O)[nH]c3=O)C[C@@H]2O)cc1OC	9	nt	-5	nt	9	-26
C[C@H](NCc1c[nH]c2ccccc12)c1ccccc1	-2	81*	-4	18	5	-8
CN[C@H]1CC[C@@H](c2ccc(Cl)c(Cl)c2)c2ccccc21	95*	-16	nt	20	1	8
CCOc1ccccc1/C=N/NC(=O)c1c(C)nc2ccc(Br)cn12	-1	-6	6	-8	19	22
Cc1cc(C(=O)Cn2cnc3cc(F)ccc3c2=O)c(C)n1C1CC1	-247	-21	-9	-71	93*	4
COc1ccc(C=C2CS(=O)(=O)CC(=Cc3ccc(OC)cc3)C2=O)cc1	97*	91*	-18	nt	71	92*
Cc1ccc(Nc2nc(N)nc(CCl)n2)cc1	-110	-35	-20	-40	-98	45
C[C@@H]1CN([C@H](C)CO)C(=O)CCCn2nncc2CO[C@H]1CN(C)C(=O)c1ccc2ccn(C)c2c1	5	9	9	nt	-42	-20
Cc1c(Cl)sn(-c2ccc(Cl)cc2)c1=O	108*	11	-90*	97*	91*	79*
C[C@@H]1CN([C@@H](C)CO)C(=O)CCCn2nncc2CO[C@@H]1CN(C)C(=O)C1CCCCC1	-2	-9	3	nt	-11	-2
COc1ccccc1-c1ccc([C@@H]2C[C@H]3[C@H](CON3C)CN2C(=O)c2ccc(-c3ccccc3)cc2)cc1	20	11	-1	nt	30	-20
CN(C)c1ccc(C=Nc2ccccc2C(N)=O)cc1	63*	27	-41	6	1	-3
NC(c1csc(NC(=O)c2cccc(OC(F)(F)F)c2)n1)c1ccccc1Cl (stereo not drawn)	25	nt	-12	nt	45	12
CCOc1ccc(NC(=O)c2ccncc2)cc1	-50	-9	-1	-6	-15	6
C[C@@H]1CN([C@H](C)CO)C(=O)CCCn2nncc2CO[C@H]1CN(C)Cc1ccc2c(c1)OCO2	1	-7	-4	nt	-31	-4
CC(C)N1C(=O)S/C(=C/c2ccc3c(c2)n(C)c(=O)n3C)C1=O	-56	-8	5	-42	2	-60
COc1ccc2c(c1OC)C(=O)O[C@@H]2[C@H]1c2c(cc3c(c2OC)OCO3)CCN1C	-1	-2	6	-11	1	-1
CC(=O)Nc1cccc(NC(=O)Cc2cccs2)c1	16	-6	1	-1	10	10
